# A selection: hits, their analogues and other compounds. The true share with any hit is near 4.6%.
# NTMT1 inhibitor: inhibitors of human N-terminal methyltransferase NTMT1; Q9BV86; NTMT1 MTase-Glo SAH luminescence, purified enzyme; Potency, µM (highest dose often 114 µM), without a hit: top-dose activity change, negative = inhibition, hits mostly inhibitors; hit rate 2.5% among 59,000; AID 1645870;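 further: potency means the concentration at half of the fitted maximal effect; plate controls were DMSO vehicle for no effect and no enzyme for full effect; nearly all actives have a fitted effect of over 65% in size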
# Target sequence (Q9BV86 whole entry, looked up): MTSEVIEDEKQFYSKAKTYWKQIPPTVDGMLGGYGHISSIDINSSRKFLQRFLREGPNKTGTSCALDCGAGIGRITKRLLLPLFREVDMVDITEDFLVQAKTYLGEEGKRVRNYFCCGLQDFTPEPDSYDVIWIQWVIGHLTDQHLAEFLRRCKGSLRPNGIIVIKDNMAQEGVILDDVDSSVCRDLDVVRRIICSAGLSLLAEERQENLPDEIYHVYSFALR
# DRV1 agonist: agonists of human resolvin D1 receptor DRV1 (GPR32); O75388; CHO-K1 GPR32 beta-arrestin PathHunter luminescence, 90 min; zero percent set by DMSO-only wells; activation, % at 76.9 µM; hit rate 2.5% among 48,000; AID 1346428;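 active means activation of at least 60% and not above a set upper limit, about 1 call in 100 departs from these limits; inconclusive means activation of 40% to 60%, or above that upper limit; inactive means activation under 40%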; further: 0% is about no effect
# Target sequence (O75388 whole entry, looked up): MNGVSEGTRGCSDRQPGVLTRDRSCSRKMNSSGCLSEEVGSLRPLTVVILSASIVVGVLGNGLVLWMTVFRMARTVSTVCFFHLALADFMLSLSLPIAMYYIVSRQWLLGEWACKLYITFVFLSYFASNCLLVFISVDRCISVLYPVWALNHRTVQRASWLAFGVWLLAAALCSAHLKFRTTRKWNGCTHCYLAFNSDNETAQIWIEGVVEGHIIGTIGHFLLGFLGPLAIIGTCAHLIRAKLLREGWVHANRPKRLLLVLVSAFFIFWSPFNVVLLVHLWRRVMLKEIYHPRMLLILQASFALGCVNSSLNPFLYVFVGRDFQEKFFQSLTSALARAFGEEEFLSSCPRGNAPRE
#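 CHO-K1 cells stably expressing ProLink-tagged GPR32 and Enzyme Activator-tagged beta-arrestin were seeded at 2,500 cells/well overnight, exposed to compounds for 90 min at 37 °C, then read by beta-Gal complementation chemiluminescence after 1 h detection reagent.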
# HTT prom inh: inhibitors of huntingtin promoter activity | Potency, µM (titrated, usually from 57.5 µM), for the others: at the top dose activity change, negative = inhibition, actives largely listed as inhibitors | HEK293 HTT promoter firefly luciferase reporter, 24 h | hit rate 0.93% among 48,000; further: potency means the concentration at half of the fitted maximal effect; nearly all actives have a fitted effect of over 50% in size
#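 Quantitative HTS used concentration series of up to 57.5 uM final on HEK293 luciferase reporter cells, 24 h at 37 degrees C. Readout was Dual-Glo firefly luminescence.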
# HTT-AS promoter: HTT-AS promoter activation; Potency, µM (doses to about 57.5 µM), inactives show top-dose activity change, positive = activation, most hits filed as activators; HEK293 HTT-AS promoter firefly luciferase reporter, 24 h; response scale: percent change from vehicle, -100% = no light; hit rate 0.24% among 48,000; further: potency means the concentration at half of the fitted maximal effect; nearly all actives have a fitted effect of over 55% in size
#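 Luminescence was read after Dual-Glo reagent and a 10 min room-temperature incubation. Values were normalized to vehicle (0% activity) and zero RLU (-100% activity). Reporter HEK293 cells had been exposed to compounds (up to 57.5 uM final) for 24 h.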
# * marks the source's active call; other numbers are inactive results; u = inconclusive; x = no result given; ! = not confirmed by another sample; [ ] = another dose, or the depositor's remark. Unless noted, the call rests on the fitted dose curve; in most records, active means well fitted curve in the direction sought with a large enough effect; inconclusive means small, poorly fitted or top-dose-only effect, or another doubt; inactive means no such curve, though single readings can be large; an effect the other way counts as inactive or inconclusive.
SMILES,NTMT1 inhibitor,DRV1 agonist,HTT prom inh,HTT-AS promoter
CCOc1ccc(CNc2ccc(-c3nc4ccccc4[nH]3)cc2)cc1,-1%[57.5 µM],x,x,x
CC(C)CNCc1ccc(-c2ccccc2S(=O)(=O)N2CCCC2)cc1,-20%[57.5 µM],x,x,x
COc1ccc(C(=O)Nc2nnc(C)s2)cc1,-6%,-9,69%,u
COc1ccc(C)cc1NC(=O)Cn1c(=O)oc2cc(S(=O)(=O)N3CCCCC3)ccc21,u,84*,u,-36%
Cc1ccccc1Sc1ccc(/C=C2\SC(=S)NC2=O)cc1[N+](=O)[O-],25µM*,x,x,x
O=C1CCCC2=C1C(c1cnccc1C(F)(F)F)N=C(Nc1nc3ccccc3o1)N2 (stereo not given),8%,x,x,x
COc1cccc(N2CCN(c3ncc4c(n3)CCN(Cc3ccc(Br)cc3)C4)CC2)c1,50µM*,-9,u,-85%
Cc1ccc2nc(N3CCN(c4cccc(C(F)(F)F)c4)CC3)c3nnnn3c2c1,x,1,x,x
CN(CCOc1ccc(-c2ccc3c(c2)OCO3)cc1C(C)(C)C)CC(=O)O,-6%,x,x,x
Cc1ccc(-n2ncc3c(NCCCN4CCOCC4)ncnc32)cc1C,50µM*,35,u,-48%
COc1ccc(NC(=O)c2cnc(N3CCOCC3)c3ccccc23)cc1OC,1%,-9,-26%,-25%
CCc1ccc(CNc2ncc(-c3cccc(OC)c3)n2C)cc1,1%,-32,-29%,-37%
CCNc1ccc(-c2nc(-c3ccco3)no2)cc1[N+](=O)[O-],-2%,-7,63%,0.35µM*
CCOc1cc(C(C)(C)C)ccc1C1=NC(C)(c2ccc(Cl)cc2)C(C)(c2ccc(Cl)cc2)N1C(=O)N1CCN(CCCS(C)(=O)=O)CC1 (stereo not given),0%[57.5 µM],x,x,x
Cc1nc2nncn2c(NCc2ccc(Cl)cc2)c1C,6%,76*,u,-49%
Cc1nn(-c2ccc(F)cc2)c(-n2cccc2)c1C(=O)N1CCN(c2ccc(F)cc2)CC1,u,28,28µM*,-34%
Cc1ccccc1-c1nnc(C2CCN(S(=O)(=O)c3ccc(Cl)cc3)CC2)o1,-3%,-6,16µM*,-54%
O=S(=O)(NCc1ccccc1)c1ccc(O)c2ncccc12,5%,x,x,x
Cc1ccccc1-c1nc(CS(=O)(=O)CC(=O)NCC(C)c2ccccc2)c(C)o1 (stereo not given),-8%,70*,-29%,-25%
COc1ccc(-c2noc(N3CCC(C(=O)N4CCN(c5ccccc5F)CC4)CC3)n2)cc1,13%,-24,u,-48%
Fc1cccc(NCc2cccn2-c2nnc(N3CCOCC3)s2)c1,-3%,66*,-1%,2%
CC(=O)OC1CC(C)C2(CCC3(CC(=O)OC3O)O2)C2(C)CCCC(C)(C)C12 (stereo not given),-19%[29.8 µM],x,x,x
COc1ccc(CCN2CCN(CCCc3ccccc3)CC2)cc1OC,89µM*!,x,-2%,-12%
CC1CC(O)/C=C/C(O)C(O)CC(=O)Cc2c(Cl)c(O)cc(O)c2C(=O)O1 (stereo not given),1%[29.8 µM],x,x,x
CC[C@H]1OC(=O)[C@H](C)[C@@H](O[C@H]2C[C@@](C)(OC)[C@@H](O)[C@H](C)O2)[C@H](C)[C@@H](O[C@@H]2O[C@H](C)C[C@H](N(C)C)[C@H]2O)[C@](C)(O)C[C@@H](C)/C(=N/OCOCCOC)[C@H](C)[C@@H](O)[C@]1(C)O,13%[57.5 µM],x,x,x
SMILES,NTMT1 inhibitor,DRV1 agonist,HTT prom inh,HTT-AS promoter
NS(=O)(=O)c1ccc(CCNc2nccn(-c3cccc(C(F)(F)F)c3)c2=O)cc1,7%,63*,u,-26%
CC(C)C1NC(=O)CNC(=O)C2CCCN2C(=O)C(Cc2c[nH]c3ccccc23)NC(=O)CNC(=O)C(Cc2ccc(O)cc2)NC(=O)CNC1=O (stereo not given),15%[12.6 µM],x,x,x
COc1ccc(Nc2oc(-c3ccc(COc4ccc(OC)cc4)o3)nc2C#N)cc1,6%,71*,u,-34%
O=C(NCCc1csc2nc(-c3ccc(F)cc3)nn12)c1cccc(C(F)(F)F)c1,-17%,-2,u,-29%
COc1ccc(Cc2nc3ccccc3[nH]c2=O)cc1,8%,-2,-11%,-21%
CC(C)c1nc(-c2ccc(NC(=O)Nc3cccc(C(F)(F)F)c3)c3ccccc23)c2c(N)nccn12,3%[57.5 µM],x,x,x
COC(=O)c1cc(Cl)ccc1NC(=O)CSc1ncc(S(=O)(=O)c2ccc(Br)cc2)c(=O)[nH]1,79µM*,100*,-12%,-6%
O=C(CCCCCCNC(=O)c1cnc(N(c2ccccc2)c2ccccc2Cl)nc1)NO,14%,x,x,x
COc1cc(C(CC(=O)Nc2ccc(C)c(F)c2)N2Cc3ccccc3C2=O)cc(OC)c1OC (stereo not given),5%,-6,1%,-14%
COc1ccc(OCC(O)Cn2c(NCCO)nc3c2c(=O)n(C)c(=O)n3C)cc1 (stereo not given),2%,-9,14µM*,-67%
O=C(Nc1ccccc1-c1cn2c(CN3CCNCC3)csc2n1)c1cnc2ccccc2n1,3.5µM*!,x,-10%,-17%
C[C@@H]1CC(=O)Nc2cccc(-c3ccc4c(c3)c(-c3cnn(C)c3)nn4C)c2N1,6%,x,x,x
O=C(Nc1ccc(OCc2cc(=O)n3ccsc3n2)cc1)c1ccc(F)cc1,8%,10,-2%,-9%
O=S(=O)(Nc1ccccc1F)c1ccc(O)c2ncccc12,5%[57.5 µM],x,x,x
O=C1Nc2ccccc2C1Cc1ccc(Br)cc1 (stereo not given),-7%,-21,-17%,-18%
Cc1cc(C2CCCCC2)n(O)c(=O)c1,u,77*,u,-24%
CC(=O)N1c2ccccc2CC1C(=O)N1CCN(c2cccc(C)c2C)CC1 (stereo not given),-1%,116*,-21%,-16%
CCOc1ccc(NC(=O)CSc2nnc(CNC(=O)C34CC5CC(CC(C5)C3)C4)n2CC)cc1,89µM*,13,-27%,-28%
CCOC(=O)C1=C(C)NC(C)=C(C(=O)OC)C1c1cccc(Cl)c1Cl (stereo not given),38%[57.5 µM],110*!,-10%,-18%
Cc1ccc(CSc2nc3ccc(NC(=O)COc4ccccc4)cc3s2)cc1,11%,74*,0%,-9%
COc1cc2c(cc1O)CC(O)(CO)C(CO)C2c1ccc(OC2OC(CO)C(O)C(O)C2O)c(OC)c1 (stereo not given),-1%[29.8 µM],x,x,x
Cc1ccc(NC(=O)CSc2nc3ccc(NC(=O)CCc4ccccc4)cc3s2)cc1,2%,66*,-5%,-3%
Cc1ccccc1C(=O)Nc1nc2nc(-c3ccccc3)cc(=O)n2[nH]1,11%,11,-17%,0%
CC(C)c1nn2c(=O)cc(COC(=O)c3cccs3)nc2s1,11%,-23,47%,4µM*
CS(=O)(=O)N1CCc2cc(C(=O)NCCc3ccccc3)ccc21,15%,8,47%,3.2µM*
SMILES,NTMT1 inhibitor,DRV1 agonist,HTT prom inh,HTT-AS promoter
COc1cc(O)c(C(CC(=O)N2CCCC(C(=O)c3ccccc3)C2)c2ccc3c(c2)OCO3)c(OC)c1 (stereo not given),8%[228 µM],x,x,x
Cc1cc(F)ccc1NC(=O)c1ccc2nc(Cc3ccccc3)oc2c1,0%,-24,-28%,-16%
Cc1ccccc1Cn1nc(C)c(NC(=O)c2cc(CC(C)C)on2)c1C,x,64*,x,x
CNc1nc(C)nc(N[C@H]2CCC[C@@H](C(=O)NCc3ccc(C#N)cc3C(F)(F)F)C2)n1,3%[57.5 µM],x,x,x
Cc1ccc(NC(=O)C2CCN(c3nc(-c4ccc(C(C)C)cc4)no3)CC2)c(Cl)c1,-3%,-9,0.1µM*,-90%
Cc1ccc(SCCNC(=O)CN(c2cccc(C)c2C)S(C)(=O)=O)cc1,-3%,76*,u,-38%

# Bioassay records (PubChem BioAssay)
